Data on 1 sequence can be found in paper PMC7862700, “An all-to-all approach to the identification of sequence-specific readers for epigenetic DNA modifications on cytosine”.

Holding throughout (test): DAPPL (digital affinity profiling via proximity ligation, sequencing); 10 mM Tris-HCl pH 7.5, 50 mM NaCl, 1 mM DTT, 4% glycerol, room temperature, 30 min; GST-TFs on glutathione beads, 16-mer random dsDNA library, 0.1% formaldehyde crosslink after washing; high values mean tight binding
Holding throughout (details): protein: recombinant; tags: N-terminal GST; dsDNA, one strand shown

One experiment deals with T1, FLI1 (Homo sapiens, UniProt Q01543 1-452).
T1 sequence: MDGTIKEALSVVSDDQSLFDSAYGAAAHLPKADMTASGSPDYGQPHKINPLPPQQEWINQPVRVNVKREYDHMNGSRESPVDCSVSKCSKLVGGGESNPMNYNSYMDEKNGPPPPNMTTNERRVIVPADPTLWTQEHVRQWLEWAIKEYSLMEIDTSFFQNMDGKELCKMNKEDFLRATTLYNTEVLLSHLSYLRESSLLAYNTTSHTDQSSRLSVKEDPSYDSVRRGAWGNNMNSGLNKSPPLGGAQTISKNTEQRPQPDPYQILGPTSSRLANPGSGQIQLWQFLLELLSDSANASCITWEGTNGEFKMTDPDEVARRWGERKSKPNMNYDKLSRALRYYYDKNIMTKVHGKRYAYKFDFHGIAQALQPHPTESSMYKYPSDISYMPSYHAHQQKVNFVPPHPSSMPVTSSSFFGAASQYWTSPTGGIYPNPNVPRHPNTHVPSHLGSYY
The gist of the method:
(§1)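 Human transcription factors fused to GST were expressed in yeast, captured on glutathione beads, given DNA barcodes and pooled with a GST-only negative control. Pools were incubated with 200 nmole of a 16-mer random double-stranded DNA library in Tris/NaCl/DTT/glycerol buffer at room temperature for 30 min. They were then washed, crosslinked with 0.1% formaldehyde, proximity-ligated (BsaI/T4 ligase, 1 h, 37 °C), PCR-amplified and sequenced on an Illumina NextSeq500. Binding signal is each 6-mer's read frequency for a factor divided by its frequency for the GST control.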

For another experiment, the target named is T2, ERG (Homo sapiens, UniProt P11308 1-479).
T2 sequence: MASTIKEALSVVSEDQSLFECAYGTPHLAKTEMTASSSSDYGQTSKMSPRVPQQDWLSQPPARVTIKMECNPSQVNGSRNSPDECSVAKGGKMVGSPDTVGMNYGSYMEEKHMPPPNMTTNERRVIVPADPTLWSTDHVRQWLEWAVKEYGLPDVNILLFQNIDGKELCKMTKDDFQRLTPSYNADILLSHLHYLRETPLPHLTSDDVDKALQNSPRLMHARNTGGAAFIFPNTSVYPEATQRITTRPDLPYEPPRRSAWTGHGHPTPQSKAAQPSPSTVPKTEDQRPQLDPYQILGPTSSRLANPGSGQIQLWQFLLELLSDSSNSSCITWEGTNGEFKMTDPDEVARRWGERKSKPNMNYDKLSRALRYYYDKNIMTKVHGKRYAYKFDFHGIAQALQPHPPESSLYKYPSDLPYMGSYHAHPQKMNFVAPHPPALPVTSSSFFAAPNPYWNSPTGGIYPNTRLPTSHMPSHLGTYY
The gist of the method: as §1

Another experiment deals with T3, EHF (Homo sapiens, UniProt Q9NZC4 1-300).
T3 sequence: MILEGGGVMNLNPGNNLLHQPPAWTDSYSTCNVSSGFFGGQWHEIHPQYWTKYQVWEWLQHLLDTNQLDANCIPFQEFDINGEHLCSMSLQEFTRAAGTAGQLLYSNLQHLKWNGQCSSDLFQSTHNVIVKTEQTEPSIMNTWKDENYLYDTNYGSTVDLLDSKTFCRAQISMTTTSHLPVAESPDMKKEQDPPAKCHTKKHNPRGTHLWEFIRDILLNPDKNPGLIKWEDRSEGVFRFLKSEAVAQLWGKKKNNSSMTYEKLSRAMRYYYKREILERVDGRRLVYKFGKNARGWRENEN
The gist of the method: as §1

The target in a further experiment is T4, ELK3 (Homo sapiens, UniProt P41970 1-407).
T4 sequence: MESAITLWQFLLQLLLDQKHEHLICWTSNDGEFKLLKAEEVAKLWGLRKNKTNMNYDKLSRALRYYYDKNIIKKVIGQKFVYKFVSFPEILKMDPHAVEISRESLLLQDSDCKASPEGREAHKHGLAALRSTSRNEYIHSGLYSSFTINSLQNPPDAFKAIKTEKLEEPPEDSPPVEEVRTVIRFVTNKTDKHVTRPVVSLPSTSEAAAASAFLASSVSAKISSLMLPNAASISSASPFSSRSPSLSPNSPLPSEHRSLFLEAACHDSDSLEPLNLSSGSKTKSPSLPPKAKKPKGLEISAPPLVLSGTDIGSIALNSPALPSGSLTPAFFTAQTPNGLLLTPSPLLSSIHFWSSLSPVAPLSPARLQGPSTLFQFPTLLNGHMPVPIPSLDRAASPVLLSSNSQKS
In short, it runs like this:
as §1

For the next experiment, the target named is T5, SPIC (Homo sapiens, UniProt Q8N5J4 1-248).
T5 sequence: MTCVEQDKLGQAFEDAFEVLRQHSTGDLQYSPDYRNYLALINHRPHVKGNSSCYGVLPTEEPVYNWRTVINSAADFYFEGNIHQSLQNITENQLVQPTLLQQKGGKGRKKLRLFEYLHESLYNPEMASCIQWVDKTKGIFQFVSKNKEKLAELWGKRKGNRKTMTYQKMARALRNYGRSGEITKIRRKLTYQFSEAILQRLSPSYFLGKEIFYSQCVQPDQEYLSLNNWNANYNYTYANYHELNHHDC
In short, it runs like this:
as §1

For the next experiment, the target named is ELF4 (Homo sapiens, UniProt Q99607 1-663). In short, it runs like this: as §1
Chain of ELF4 (Q99607 whole entry): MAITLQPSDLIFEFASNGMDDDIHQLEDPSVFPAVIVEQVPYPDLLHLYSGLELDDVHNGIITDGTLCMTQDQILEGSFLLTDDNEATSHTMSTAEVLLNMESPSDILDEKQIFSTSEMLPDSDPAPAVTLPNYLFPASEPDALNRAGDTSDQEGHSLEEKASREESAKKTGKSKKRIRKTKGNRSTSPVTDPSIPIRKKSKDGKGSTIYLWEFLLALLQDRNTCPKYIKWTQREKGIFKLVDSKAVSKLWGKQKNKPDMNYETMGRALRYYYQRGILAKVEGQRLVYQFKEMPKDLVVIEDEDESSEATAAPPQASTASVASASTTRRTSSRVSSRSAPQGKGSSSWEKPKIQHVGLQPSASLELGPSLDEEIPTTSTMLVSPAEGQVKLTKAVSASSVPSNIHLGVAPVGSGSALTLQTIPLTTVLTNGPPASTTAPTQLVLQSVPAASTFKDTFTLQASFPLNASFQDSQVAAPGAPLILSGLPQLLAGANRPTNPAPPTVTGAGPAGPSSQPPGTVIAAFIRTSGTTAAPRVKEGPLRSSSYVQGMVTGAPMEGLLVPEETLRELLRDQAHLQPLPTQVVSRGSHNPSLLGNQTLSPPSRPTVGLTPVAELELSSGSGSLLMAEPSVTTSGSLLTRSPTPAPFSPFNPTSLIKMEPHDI
A further experiment addresses T6, ELK4 (Homo sapiens, UniProt P28324-2 1-405).
T6 sequence: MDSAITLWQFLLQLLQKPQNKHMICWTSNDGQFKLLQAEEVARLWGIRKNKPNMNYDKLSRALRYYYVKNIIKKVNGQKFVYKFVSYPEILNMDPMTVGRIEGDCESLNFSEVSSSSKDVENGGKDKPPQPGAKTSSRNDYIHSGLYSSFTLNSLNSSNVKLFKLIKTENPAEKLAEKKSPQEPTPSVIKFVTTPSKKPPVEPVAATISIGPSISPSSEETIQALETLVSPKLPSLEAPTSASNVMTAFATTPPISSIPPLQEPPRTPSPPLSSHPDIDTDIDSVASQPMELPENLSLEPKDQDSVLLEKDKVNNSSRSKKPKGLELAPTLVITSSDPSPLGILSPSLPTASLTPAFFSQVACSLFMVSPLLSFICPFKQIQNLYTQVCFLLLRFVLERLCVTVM
In short, it runs like this: as §1

A further experiment concerns the target T7, ELF3 (Homo sapiens, UniProt P78545 1-371).
T7 sequence: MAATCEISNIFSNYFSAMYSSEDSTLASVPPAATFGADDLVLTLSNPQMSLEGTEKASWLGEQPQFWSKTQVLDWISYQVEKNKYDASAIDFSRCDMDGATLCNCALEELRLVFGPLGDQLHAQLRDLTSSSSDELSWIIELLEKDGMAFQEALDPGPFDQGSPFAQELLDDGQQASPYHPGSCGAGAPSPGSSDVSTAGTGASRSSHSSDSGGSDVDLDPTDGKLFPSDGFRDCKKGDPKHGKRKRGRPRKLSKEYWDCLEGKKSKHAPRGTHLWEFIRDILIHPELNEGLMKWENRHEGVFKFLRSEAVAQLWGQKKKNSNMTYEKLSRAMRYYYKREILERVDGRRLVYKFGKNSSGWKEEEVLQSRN
In short, it runs like this: as §1

Another experiment deals with ETV1 (Homo sapiens, UniProt P50549 1-477). The gist of the method:
as §1

A further experiment deals with T8, ERF (Homo sapiens, UniProt P50548 1-548).
T8 sequence: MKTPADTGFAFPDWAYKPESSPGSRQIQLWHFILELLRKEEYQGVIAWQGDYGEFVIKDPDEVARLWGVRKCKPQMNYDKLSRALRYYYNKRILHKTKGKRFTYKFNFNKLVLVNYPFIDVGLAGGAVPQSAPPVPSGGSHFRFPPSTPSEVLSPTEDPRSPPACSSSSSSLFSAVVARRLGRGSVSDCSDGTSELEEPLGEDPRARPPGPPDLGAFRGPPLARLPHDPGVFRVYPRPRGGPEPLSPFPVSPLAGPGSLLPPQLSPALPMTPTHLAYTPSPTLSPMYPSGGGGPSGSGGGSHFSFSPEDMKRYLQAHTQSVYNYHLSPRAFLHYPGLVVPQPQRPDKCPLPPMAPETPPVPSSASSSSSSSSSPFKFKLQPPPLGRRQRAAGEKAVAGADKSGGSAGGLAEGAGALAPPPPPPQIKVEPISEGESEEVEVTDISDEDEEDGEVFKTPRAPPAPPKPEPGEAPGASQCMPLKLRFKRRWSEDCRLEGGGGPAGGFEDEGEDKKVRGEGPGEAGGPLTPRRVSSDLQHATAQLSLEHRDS
The gist of the method:
as §1

For the next experiment, the target named is T9, ETV7 (Homo sapiens, UniProt Q9Y603 1-341).
T9 sequence: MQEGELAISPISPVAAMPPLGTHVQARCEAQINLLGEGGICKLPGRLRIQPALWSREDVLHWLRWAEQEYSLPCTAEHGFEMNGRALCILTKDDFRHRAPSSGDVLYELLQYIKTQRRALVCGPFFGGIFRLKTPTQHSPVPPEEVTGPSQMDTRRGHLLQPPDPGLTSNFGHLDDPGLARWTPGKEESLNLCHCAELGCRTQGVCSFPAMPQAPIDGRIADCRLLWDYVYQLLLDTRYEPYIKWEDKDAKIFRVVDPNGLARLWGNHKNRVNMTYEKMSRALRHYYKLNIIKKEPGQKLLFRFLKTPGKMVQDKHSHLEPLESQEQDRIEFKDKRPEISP
The gist of the method:
as §1

The target in another experiment is ETV6 (Homo sapiens, UniProt P41212 1-452). In short, it runs like this:
as §1

Chain of ETV6 (P41212 whole entry): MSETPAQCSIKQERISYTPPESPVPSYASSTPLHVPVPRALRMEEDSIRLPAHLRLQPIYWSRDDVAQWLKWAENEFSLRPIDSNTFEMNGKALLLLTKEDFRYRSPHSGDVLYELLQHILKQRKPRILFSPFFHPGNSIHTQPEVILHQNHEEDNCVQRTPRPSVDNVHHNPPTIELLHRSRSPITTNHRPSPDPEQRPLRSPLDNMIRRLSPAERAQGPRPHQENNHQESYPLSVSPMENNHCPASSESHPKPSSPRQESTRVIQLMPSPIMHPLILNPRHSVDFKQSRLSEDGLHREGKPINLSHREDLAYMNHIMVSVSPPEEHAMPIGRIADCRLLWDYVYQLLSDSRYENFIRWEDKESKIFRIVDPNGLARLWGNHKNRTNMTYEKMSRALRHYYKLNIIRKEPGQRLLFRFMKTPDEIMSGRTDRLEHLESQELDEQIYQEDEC
Chain of ETV1 (P50549 whole entry): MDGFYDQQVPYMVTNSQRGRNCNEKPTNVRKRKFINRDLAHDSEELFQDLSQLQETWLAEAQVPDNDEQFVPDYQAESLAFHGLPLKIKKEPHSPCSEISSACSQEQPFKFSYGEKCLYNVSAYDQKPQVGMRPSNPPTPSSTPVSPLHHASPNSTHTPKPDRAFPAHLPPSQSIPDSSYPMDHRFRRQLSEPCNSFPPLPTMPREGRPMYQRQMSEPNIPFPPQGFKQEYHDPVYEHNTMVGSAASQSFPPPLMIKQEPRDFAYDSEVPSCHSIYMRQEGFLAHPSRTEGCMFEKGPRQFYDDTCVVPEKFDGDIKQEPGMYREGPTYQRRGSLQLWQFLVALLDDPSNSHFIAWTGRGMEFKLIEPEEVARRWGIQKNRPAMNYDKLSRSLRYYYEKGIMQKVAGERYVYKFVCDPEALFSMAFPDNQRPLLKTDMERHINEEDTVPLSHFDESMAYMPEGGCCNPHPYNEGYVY

On to GTCACG, for which the binding signal in the experiment with FLI1 was 1.09 fold enrichment (6-mer frequency, TF over GST control); in the experiment with ERG, 1.06 fold enrichment (6-mer frequency, TF over GST control); with EHF, 1.07 fold enrichment (6-mer frequency, TF over GST control); with ELK3 it was 1.02 fold enrichment (6-mer frequency, TF over GST control); with SPIC, 1.04 fold enrichment (6-mer frequency, TF over GST control); with ELF4, 1.07 fold enrichment (6-mer frequency, TF over GST control). Moreover, the binding signal in the experiment with ELK4 was 1.08 fold enrichment (6-mer frequency, TF over GST control); with ELF3, 1.02 fold enrichment (6-mer frequency, TF over GST control); in the experiment with ETV1, 1.1 fold enrichment (6-mer frequency, TF over GST control); with ERF it was 1.08 fold enrichment (6-mer frequency, TF over GST control); with ETV7, 1.04 fold enrichment (6-mer frequency, TF over GST control); in the experiment with ETV6, 1.04 fold enrichment (6-mer frequency, TF over GST control).
